Results on 38 molecules are retold here after PubChem BioAssay (Tox21).

Records with an inconclusive call do not appear. Where a call stands in place of a potency, no number is given. Active and inactive are the calls of the source. Calls follow the shape of the full dose curve.

Chain of Thyrotropin receptor (Homo sapiens) (P16473 whole entry, looked up): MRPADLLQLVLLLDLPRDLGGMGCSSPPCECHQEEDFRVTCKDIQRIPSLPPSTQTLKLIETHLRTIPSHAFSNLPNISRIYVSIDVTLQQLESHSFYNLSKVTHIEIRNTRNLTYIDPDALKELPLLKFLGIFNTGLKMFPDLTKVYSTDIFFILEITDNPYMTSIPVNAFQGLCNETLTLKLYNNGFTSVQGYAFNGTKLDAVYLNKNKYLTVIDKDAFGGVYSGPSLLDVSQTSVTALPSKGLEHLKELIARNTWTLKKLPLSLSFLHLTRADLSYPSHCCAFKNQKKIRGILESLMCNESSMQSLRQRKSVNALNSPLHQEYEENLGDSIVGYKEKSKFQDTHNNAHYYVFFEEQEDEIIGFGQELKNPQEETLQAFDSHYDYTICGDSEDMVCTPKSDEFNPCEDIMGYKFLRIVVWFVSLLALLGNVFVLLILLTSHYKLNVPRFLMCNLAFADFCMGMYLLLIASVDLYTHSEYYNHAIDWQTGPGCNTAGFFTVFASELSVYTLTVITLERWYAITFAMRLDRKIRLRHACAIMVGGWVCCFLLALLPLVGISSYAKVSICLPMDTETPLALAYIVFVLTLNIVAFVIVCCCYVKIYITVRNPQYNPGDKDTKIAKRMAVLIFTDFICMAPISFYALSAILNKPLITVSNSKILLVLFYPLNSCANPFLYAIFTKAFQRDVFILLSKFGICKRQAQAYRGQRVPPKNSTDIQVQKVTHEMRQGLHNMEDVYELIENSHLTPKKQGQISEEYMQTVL

One assay has as its target Thyrotropin receptor (Homo sapiens) (UniProt P16473). As to the kind of experiment: qHTS assay to identify small molecule agonists of the thyroid stimulating hormone receptor (TSHR) signaling pathway (AID 1224843). Also: nearly all actives have a fitted effect of over 45% in size. As to conditions: TSHR-HEK293 cells, cAMP HTRF, agonist mode, 30 min; series mostly up to 92.4 µM. The method in brief: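 Compounds are titrated over 15 concentrations, in triplicate, onto TSHR-HEK293 cells seeded at 800/well. Plates sit 30 min at room temperature before cAMP-d2 and anti-cAMP cryptate are added; signal is read after a further hour.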
In general terms: In qHTS, concentration-response curves come from the screen itself.
On to `CC(C)c1ccc(C(=O)N=C(N)N)cc1S(C)(=O)=O`, for which the Potency entry is “inactive”.
Still for that read-out and setting: to `COc1cc(NC(C)CCCN)c2ncccc2c1` (stereo unspecified) belongs “inactive”.
As for `CC(C(=O)O)c1ccc(C(=O)c2cccs2)cc1` (stereo unspecified), the Potency entry was “inactive”.
As for `CCCCCc1ccco1`, the Potency entry was “inactive”.
`O=C(O)CCCc1c[nH]c2ccccc12`: the Potency result was “inactive”.
For `CC(C)(C)NCC(O)COc1cccc2c1C[C@H](O)[C@H](O)C2` (stereo partly specified), the Potency entry is “inactive”.
For the molecule `Cc1cc(CCCOc2c(C)cc(-c3noc(C(F)(F)F)n3)cc2C)on1`, the Potency result is “inactive”.
With `CC(C)(C(=O)c1cccnc1)c1cccnc1`, the Potency entry was “inactive”.
As for `Cc1c[nH]c2ccccc12`, the Potency result is “inactive”.
In the case of `CC(=O)C(C)=O`, the Potency entry is “inactive”.
As for `CCN(CC)CCNC(=O)c1cc(Cl)c(N)cc1OC`, the Potency result was “inactive”.
On to `Oc1ccc2c(c1)Cc1ccccc1-2`, for which the Potency entry is “inactive”.
On to `O=C1OC[C@H](Cc2cccc(O)c2)[C@H]1Cc1cccc(O)c1`, for which the Potency entry is “inactive”.
Turning to `CC(C)OC(=O)c1ccccc1C(=O)OC(C)C`, the Potency entry is “inactive”.
For `CCC(=O)OCc1ccc(OC)cc1`, the Potency entry was “inactive”.
On to `C/C(C=O)=C\c1ccccc1`, for which the Potency entry was “inactive”.
In the case of `CNc1c2c(nn1C)CCCC2`, the Potency result was “inactive”.
As for `CNS(=O)(=O)c1cc(C(=O)N2CCC(CCN3C4CCC3CC(n3c(C)nc5ccccc53)C4)(c3cccc(F)c3)CC2)c(Cl)cc1F` (stereo unspecified), the Potency entry is “inactive”.
Still for that read-out and setting: to `O=C(O)c1cccc(Oc2ccccc2)c1` belongs “inactive”; to `CCO[Si](C)(CCCOCC1CO1)OCC` (stereo unspecified), “inactive”; to `CC[C@@H](CO)NCCN[C@@H](CC)CO`, “inactive”.
With `COc1ccc(-c2cc(=S)ss2)cc1`, the Potency result was “inactive”.
Turning to `CSCC[C@H](NC(=O)[C@H](Cc1c[nH]c2ccccc12)NC(=O)CCNC(=O)OC(C)(C)C)C(=O)N[C@@H](CC(=O)O)C(=O)N[C@@H](Cc1ccccc1)C(N)=O`, the Potency entry is “inactive”.
The same measure, in the same setting: to `CC(C)(C)C1(CCc2ccc(Cl)cc2)CO1` (stereo unspecified) belongs “inactive”; to `CCCCCCC(CO)CCCC` (stereo unspecified), “inactive”.
With `O=C(O)c1cc(Cl)cc(Cl)c1O`, the Potency result was “inactive”.
As to `Nc1c(Cl)cc(Cl)cc1[N+](=O)[O-]`, the Potency entry was “inactive”.
For the molecule `Nc1nc2ccc(OC(F)(F)F)cc2s1`, the Potency result was “inactive”.
On to `BrC(Br)C(Br)Br`, for which the Potency result is “inactive”.
Turning to `CC(=O)N[C@@H](Cc1ccc(O)cc1)C(=O)O`, the Potency entry was “inactive”.
The same measure, in the same setting: to `CC(CN(CCN(CC(C)OCCO)CC(C)OCCO)CC(C)OCCO)OCCO` (stereo unspecified) belongs “inactive”; to `CC12CC3CC(C)(C1)CC(N)(C3)C2`, “inactive”.
Turning to `CCC(Cl)CC(Cl)C(Cl)C(Cl)C(Cl)C(C)Cl` (stereo unspecified), the activation is 15.8% [at 19 µM] (inactive).
As for `Cc1ccc(N(CCO)CCO)cc1`, the Potency result was “inactive”.
As to `CC(=O)OCC1=C(C(=O)O)N2C(=O)[C@@H](NC(=O)CSc3ccncc3)[C@H]2SC1`, the Potency entry was “inactive”.
Consider `Cc1cccc(C)c1NC(=O)c1cc(S(N)(=O)=O)c(Cl)cc1O`, for which the Potency entry is “inactive”.
Take `CCN(CC)CCOC(=O)C(c1ccccc1)c1ccccc1`: the Potency entry was “inactive”.
Consider `CN1C(CSCC(F)(F)F)Nc2cc(Cl)c(S(N)(=O)=O)cc2S1(=O)=O` (stereo unspecified), for which the Potency entry was “inactive”.

Test system in the next assay: not listed separately
The experiment in a line: qHTS assay to identify small molecule agonists of the hypoxia (HIF-1) signaling pathway - cell viability counter screen (AID 1224844). Also: nearly all actives have a fitted effect of over 50% in size. Also: potency is read from the fitted curve at half-maximal effect. The note with it: HRE-bla ME-180 viability, CellTiter-Glo luminescence, 17 h; series mostly up to 76.8 µM. The method in brief:
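CellTiter-Glo luminescence read-out, 30 min RT, taken in the same wells as the beta-lactamase HRE reporter assay; HRE-bla ME-180 cells, 0.5% dialyzed FBS, 17 hr compound treatment at 37C, 5% CO2.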
In the case of `CC(C)c1ccc(C(=O)N=C(N)N)cc1S(C)(=O)=O`, the Potency result was “inactive”.
Regarding `COc1cc(NC(C)CCCN)c2ncccc2c1` (stereo unspecified), the Potency entry is “inactive”.
In the case of `CC(C(=O)O)c1ccc(C(=O)c2cccs2)cc1` (stereo unspecified), the Potency result was “inactive”.
As to `CCCCCc1ccco1`, the Potency result is “inactive”.
Consider `O=C(O)CCCc1c[nH]c2ccccc12`, for which the Potency result is “inactive”.
With `CC(C)(C)NCC(O)COc1cccc2c1C[C@H](O)[C@H](O)C2` (stereo partly specified), the Potency entry is “inactive”.
As to `Cc1cc(CCCOc2c(C)cc(-c3noc(C(F)(F)F)n3)cc2C)on1`, the Potency result is “inactive”.
As for `CC(C)(C(=O)c1cccnc1)c1cccnc1`, the Potency entry was “inactive”.
Turning to `Cc1c[nH]c2ccccc12`, the Potency result was “inactive”.
Consider `CC(=O)C(C)=O`, for which the Potency result is “inactive”.
The same measure, in the same setting: to `CCN(CC)CCNC(=O)c1cc(Cl)c(N)cc1OC` belongs “inactive”; to `Oc1ccc2c(c1)Cc1ccccc1-2`, “inactive”; to `O=C1OC[C@H](Cc2cccc(O)c2)[C@H]1Cc1cccc(O)c1`, “inactive”.
On to `CC(C)OC(=O)c1ccccc1C(=O)OC(C)C`, for which the Potency entry was “inactive”.
`CCC(=O)OCc1ccc(OC)cc1`: the Potency result was “inactive”.
As to `C/C(C=O)=C\c1ccccc1`, the Potency result was “inactive”.
Consider `CNc1c2c(nn1C)CCCC2`, for which the Potency entry is “inactive”.
The same measure, in the same setting: to `CNS(=O)(=O)c1cc(C(=O)N2CCC(CCN3C4CCC3CC(n3c(C)nc5ccccc53)C4)(c3cccc(F)c3)CC2)c(Cl)cc1F` (stereo unspecified) belongs 3.89 µM (active); to `O=C(O)c1cccc(Oc2ccccc2)c1`, “inactive”.
As to `CCO[Si](C)(CCCOCC1CO1)OCC` (stereo unspecified), the Potency result was “inactive”.
Still for that read-out and setting: to `CC[C@@H](CO)NCCN[C@@H](CC)CO` belongs “inactive”; to `COc1ccc(-c2cc(=S)ss2)cc1`, “inactive”; to `CSCC[C@H](NC(=O)[C@H](Cc1c[nH]c2ccccc12)NC(=O)CCNC(=O)OC(C)(C)C)C(=O)N[C@@H](CC(=O)O)C(=O)N[C@@H](Cc1ccccc1)C(N)=O`, “inactive”.
Regarding `CC(C)(C)C1(CCc2ccc(Cl)cc2)CO1` (stereo unspecified), the Potency result was “inactive”.
As to `CCCCCCC(CO)CCCC` (stereo unspecified), the Potency entry was “inactive”.
As for `O=C(O)c1cc(Cl)cc(Cl)c1O`, the Potency result was “inactive”.
Same read-out and setting: to `Nc1c(Cl)cc(Cl)cc1[N+](=O)[O-]` belongs “inactive”.
As for `Nc1nc2ccc(OC(F)(F)F)cc2s1`, the Potency result was “inactive”.
As for `BrC(Br)C(Br)Br`, the Potency result was “inactive”.
Consider `CC(=O)N[C@@H](Cc1ccc(O)cc1)C(=O)O`, for which the Potency entry is “inactive”.
Regarding `CC(CN(CCN(CC(C)OCCO)CC(C)OCCO)CC(C)OCCO)OCCO` (stereo unspecified), the Potency result is “inactive”.
For `CC12CC3CC(C)(C1)CC(N)(C3)C2`, the Potency entry was “inactive”.
Take `CCC(Cl)CC(Cl)C(Cl)C(Cl)C(Cl)C(C)Cl` (stereo unspecified): the activity change, negative = cytotoxicity is -3.49% [at 15.8 µM] (inactive).
For the molecule `Cc1ccc(N(CCO)CCO)cc1`, the Potency result is “inactive”.
As for `CC(=O)OCC1=C(C(=O)O)N2C(=O)[C@@H](NC(=O)CSc3ccncc3)[C@H]2SC1`, the Potency result is “inactive”.
In the case of `Cc1cccc(C)c1NC(=O)c1cc(S(N)(=O)=O)c(Cl)cc1O`, the Potency result was “inactive”.
Still for that read-out and setting: to `CCN(CC)CCOC(=O)C(c1ccccc1)c1ccccc1` belongs “inactive”; to `CN1C(CSCC(F)(F)F)Nc2cc(Cl)c(S(N)(=O)=O)cc2S1(=O)=O` (stereo unspecified), “inactive”.
